From PubChem BioAssay
HttQ103 aggreg – inhibitors of mutant huntingtin aggregate formation in PC12 cells; Potency, µM (doses to about 46.1 µM), without a hit: top-dose activity change, negative = inhibition, usual class: inhibitors; PC12 HttQ103-GFP aggregates, Acumen cytometry, 40 h; 220,000 tested, 1.1% active; also: potency is read from the fitted curve at half-maximal effect; % is scaled to controls: 0 for no effect and ±100 for the full control effect; nearly all actives have a fitted effect of over 60% in size
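Multiplexed with ATP-based cell death, this channel scores GFP aggregates in PC12 cells expressing inducible HTTex1-Q103-GFP. Induction used 100 nM tebufenozide; compounds were tested in concentration series.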
HTT ATP protect – protects HTT-Q103 PC12 cells, measured by ATP; PC12 HTT-Q103 induced, cytoprotection, ATP luminescence, 40 h; Potency, µM (top dose mostly 56.4 µM), without a hit: cytoprotection (ATP increase), actives largely listed as activators; 230,000 tested, 0.14% active; also: potency is read from the fitted curve at half-maximal effect; % of control where 0% means no effect; nearly all actives have a fitted effect of over 45% in size
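PC12 cells with ecdysone-inducible HTT exon 1 Q103-GFP, induced with 100 nM tebufenozide and co-treated with library compounds in a dose series (1536-well, 1500 cells/well). Cytoprotection read as ATP content by ATPlite luminescence.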
PKM2 act – activators of human pyruvate kinase M2 | Potency, µM (titrated, usually from 57.5 µM), for inactives: at the highest dose activation, hits mostly activators | AID 1631 | purified PKM2, Kinase-Glo ATP luminescence, activation; response scale: 0% is enzyme alone, no compound | P14618 | 260,000 tested, 0.34% active; also: potency is read from the fitted curve at half-maximal effect; % is scaled to controls: 0 for no effect and ±100 for the full control effect; nearly all actives have a fitted effect of over 55% in size
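hPK-M2, >95% pure; 0.1 mM ADP / 0.5 mM PEP final; imidazole pH7.2 buffer w/ 7 mM MgCl2, 50 mM KCl; 1 h RT; Kinase-Glo lum. Intermediate enzyme activity for dual inhibitor/activator qHTS.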
GLA spleen mod – inhibitors or activators of human alpha-galactosidase in spleen homogenate | P06280 | human spleen homogenate, 4MU-alpha-Gal fluorescence, 40 min | Potency, µM (doses to about 80 µM), without a hit: at the top dose activity change, negative = inhibition, actives largely listed as inhibitors | 240,000 tested, 0.008% active;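 also: potency is read from the fitted curve at half-maximal effect; 0% = enzyme with vehicle and -100% = no enzyme basal signal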
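Fluorogenic readout (Ex 365/Em 440 nm) of 4-methylumbelliferone released from 1 mM 4-MU-alpha-galactoside by spleen homogenate, 40 min at 37C, pH 5.0. Data normalized to no-enzyme and enzyme controls; Hill-equation AC50 from compound titrations.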
GLA inh pH 4.5 – alpha-galactosidase A (human) inhibition, pH 4.5; P06280; purified enzyme, 4-MU-alpha-Gal fluorescence, pH 4.5; activity change, negative = inhibition, % at 105 µM; AID 1467; 230,000 tested, under 10 active;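 also: 0% = full activity with enzyme and -100% = basal without enzyme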
Target sequence (P06280 whole entry, looked up): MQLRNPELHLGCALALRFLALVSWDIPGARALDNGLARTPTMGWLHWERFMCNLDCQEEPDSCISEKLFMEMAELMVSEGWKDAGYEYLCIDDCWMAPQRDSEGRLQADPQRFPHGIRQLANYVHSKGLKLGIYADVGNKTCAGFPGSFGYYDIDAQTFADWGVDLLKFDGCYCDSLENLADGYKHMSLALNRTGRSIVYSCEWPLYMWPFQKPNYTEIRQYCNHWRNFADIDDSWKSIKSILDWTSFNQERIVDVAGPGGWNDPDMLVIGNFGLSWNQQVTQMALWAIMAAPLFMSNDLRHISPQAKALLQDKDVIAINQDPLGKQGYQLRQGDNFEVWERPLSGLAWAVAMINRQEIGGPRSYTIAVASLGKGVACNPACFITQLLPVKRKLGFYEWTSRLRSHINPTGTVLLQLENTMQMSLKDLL
Starred values were filed as active, the others as inactive; [ ] = another dose, or the depositor's remark. The list is not random: actives were taken first. Their share in the collection is about 1.2%. Calls follow the shape of the dose curve; as a rule, active = well fitted curve in the direction sought with a large enough effect; inconclusive = small, poorly fitted or top-dose-only effect, or another doubt; inactive = no such curve, though single readings can be large; an effect the other way counts as inactive or inconclusive.

`CCOc1ccccc1/C=C(\C#N)C(N)=O` gave HTT ATP protect -33.4%[10 µM].
`Cc1c(C(=O)NCc2ccc3c(c2)OCO3)sc2nc(-c3ccccc3)cn12` gave HttQ103 aggreg -12.2%, HTT ATP protect -15.3%, PKM2 act 2.3%, GLA spleen mod 1.8% and GLA inh pH 4.5 0.2.
`CCc1nnc(NC(=O)c2ccncc2)s1` gave HttQ103 aggreg -9.3%, HTT ATP protect -15.9%, PKM2 act -0.6%, GLA spleen mod -0.8% and GLA inh pH 4.5 18.3.
COc1cccc(/C=N/NC(=O)c2ccc([N+](=O)[O-])cc2Cl)c1O was read as HttQ103 aggreg 7.08µM*, HTT ATP protect -78.7%[10 µM], PKM2 act -2.9%, GLA spleen mod -20.1% and GLA inh pH 4.5 -1.4.
`CC(C)OC(=O)NC(C)(C)COC(=O)Nc1cccc(Cl)c1` gave HttQ103 aggreg 0.7%, HTT ATP protect -1.8%[10 µM], PKM2 act 0.8%, GLA spleen mod -3.0% and GLA inh pH 4.5 -1.2.
CSc1ncnc2c1ncn2[C@@H]1O[C@@H](CO)[C@H](O)O[C@@H]1O was read as HTT ATP protect -55.5%[10 µM].
CCCCCCC#CC1C=CC(OC(=O)OCC)C(COC(=O)OCC)O1 (configuration not stated) was read as HTT ATP protect 2µM* and GLA spleen mod 14.3%[17.5 µM].
COC(=O)CCN(C1CCCCC1)S(=O)(=O)c1ccc(S(=O)(=O)N2CCCCC2)cc1 was read as HttQ103 aggreg 5.4%, HTT ATP protect 11.1%, PKM2 act 28.2µM*, GLA spleen mod -0.5% and GLA inh pH 4.5 9.8.
Screening CC1(C)Cc2c(C#N)c(N3CCN(C(=O)c4ccccc4)CC3)nc(Cc3ccccc3)c2CO1 returned HttQ103 aggreg 22.4µM*, HTT ATP protect -23.1%, PKM2 act 1.5%, GLA spleen mod -3.0% and GLA inh pH 4.5 1.1.
CC(=O)N1C2(C=CC1(C)C(=O)NCCN1CCOCC1)CCCCC2 (configuration not stated) was read as HTT ATP protect -34.8%, PKM2 act -0.4%, GLA spleen mod -1.1% and GLA inh pH 4.5 -2.6.
Cc1sc2ncnc(N/N=C/c3ccccc3O)c2c1C was read as HttQ103 aggreg 2.51µM*, HTT ATP protect -73.3%[10 µM], PKM2 act -0.9%, GLA spleen mod 17.2% and GLA inh pH 4.5 -9.0.
Cc1ccc(O)c2ncccc12 was read as HttQ103 aggreg inconclusive and HTT ATP protect -54.5%.
For O=C(c1ccncc1)N1CCc2ccccc2C1 the results were PKM2 act 2.3%.
For O=c1c2cc(Cl)ccc2nc(-c2ccc([N+](=O)[O-])cc2)n1O the results were HttQ103 aggreg 10µM*, HTT ATP protect -71.1%, PKM2 act -2.7%, GLA spleen mod -3.0% and GLA inh pH 4.5 5.4.
`O[C@@H](c1cc(-c2ccccc2)nc2c1ccc1ccccc12)[C@@H]1CCCCN1` gave HTT ATP protect -3.6%[10 µM].
For Cc1nnc(NC(=O)C2CC(=O)N(Cc3ccccc3)C2)s1 (configuration not stated) the results were PKM2 act -0.3%.
`CC(C)(C)c1csc(NC(=O)c2ccc(Cl)s2)n1` gave HttQ103 aggreg 8.91µM*, HTT ATP protect -104.9%, PKM2 act 5.0%, GLA spleen mod 11.1% and GLA inh pH 4.5 0.2.
`O=C(Cc1ccc(Cl)cc1)c1c[nH]c(C(=O)NCc2cccnc2)c1` gave HttQ103 aggreg 17.8µM*, HTT ATP protect -17.2%[10 µM], PKM2 act 2.8%, GLA spleen mod -1.5% and GLA inh pH 4.5 2.2.
`CSCC[C@H](N)C(=O)N[C@@H](CCCN=C(N)N)C(=O)N[C@@H](CC(C)C)C(=O)N[C@@H](Cc1ccccc1)C(=O)N[C@H](C(=O)O)C(C)C` gave GLA spleen mod -3.5%.
Screening CC(=O)N1C2(C=CC1(C)C(=O)NCc1cc(F)cc(C(F)(F)F)c1)CCCCC2 (configuration not stated) returned HTT ATP protect -103.0%, PKM2 act 3.3%, GLA spleen mod -1.0% and GLA inh pH 4.5 -16.9.
